Screening data (PubChem)
This is a sample that favours compounds with a hit; in the whole collection about 1.9% have one here.
Ba/F3 V617F tox: loss of viability in JAK2V617F-driven Ba/F3 cells; Ba/F3 EpoR-JAK2V617F viability, ATP luminescence; inhibition, % at 5.6 µM; 1.1% of 220,000 active; AID 1446;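 active = inhibition above the campaign mean plus 3 SD over all tested compounds, cut at about 24% in these data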;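 also: cytokine-independent growth of Ba/F3 cells driven by EpoR plus mutant JAK2; 0% = DMSO-treated cells and 100% = JAK inhibitor I control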
KLF5 inh: suppresses KLF5 promoter-driven expression; inhibition, % at 5 µM; 0.23% of 290,000 active; DLD-1 KLF5 promoter-luciferase reporter, luminescence;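 active = inhibition above a per-plate limit of that plate's mean compound inhibition plus 3 SD, cut at about 60% in these data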;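 also: 0% = DMSO wells and 100% = LY294002 at 200 µM; higher means less KLF5 promoter-driven luciferase light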
APP 5UTR inh: APP translation inhibition | SH-SY5Y APP 5'UTR-luciferase reporter, luminescence | inhibition, % at 2 µM | 0.82% of 190,000 active | AID 1285;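 active = inhibition above a set limit, derived from the sample mean plus 3 SD, cut at about 45% in these data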
BaF3 tox: parental Ba/F3 viability inhibition as JAK2V617F counter-screen; 1.1% of 220,000 active; AID 1486; inhibition, % at 5.6 µM; CellTiter-Glo ATP luminescence;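 active = inhibition above a per-campaign cutoff, the mean inhibition of all tested compounds plus 3 SD, cut at about 27% in these data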;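 also: 0% = DMSO wells and 100% = JAK Inhibitor I control wells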
IEC-6 cytotox: counter-screen for KLF5 inhibitors: cytotoxicity in IEC-6 cells. inhibition, % at 5 µM. IEC-6 cytotoxicity, luminescence viability. 0.78% of 290,000 active. AID 1825; in the data active = inhibition above about 22%;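 also: 0% = plate median of test compound wells and 100% = cytotoxic reference compound wells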
* marks the source's active call; other numbers are inactive results; nt = no result given.

SMILES | Ba/F3 V617F tox | KLF5 inh | APP 5UTR inh | BaF3 tox | IEC-6 cytotox
NC(=O)N/N=C/c1ccccc1OCC(=O)NCc1ccccc1 | 2 | -9 | -8 | 4 | 6
Cc1ccsc1C(=O)N1CCCC(CO)(Cc2ccccc2F)C1 (stereo unspecified) | nt | -23 | nt | nt | -8
CC(c1ccccc1)n1c(S(=O)(=O)O)nc2ccccc21 (stereo unspecified) | 1 | -16 | 0 | 58* | 0
COc1ccccc1OCCSc1nc2ccccc2c(=O)[nH]1 | 1 | -36 | -12 | 95* | 3
Cc1cccc(C)c1NC(=S)N=Nc1c(O)n(C)c2ccc(S(=O)(=O)N3CCOCC3)cc12 | -1 | -19 | 20 | 2 | -10
CC(C)(C)NC(=O)CSc1nnc(NC(=O)c2ccccc2Cl)s1 | -4 | -30 | 46* | 0 | 7
O=C(Nc1ccc(Cl)c(Cl)c1)Nc1ccccc1C(=O)O | 18 | -137 | -215 | 45* | -10
CC(C)C(C(=O)Nc1ccc2c(c1)OCCO2)N1C(=O)c2ccccc2C1=O (stereo unspecified) | 0 | 12 | -13 | 94* | -6
N=c1ccn(Cc2cccc(F)c2)cc1 | 71* | 16 | nt | 66* | -1
CCN(CC)CCn1c(=S)[nH]c2ccc(Br)cc2c1=O | 4 | -28 | -12 | 9 | -4
COc1ccc(-c2cc(-c3cccs3)c(C#N)c(SCC(=O)NCc3ccco3)n2)cc1 | 7 | -17 | 96* | 7 | 0
C=CCN(C(=O)CN1CCOCC1)c1nc(C)c(-c2ccccc2)s1 | 6 | -27 | -21 | 27* | -12
CN1CCN(CCCNC(=O)c2cc3c(-c4ccc(Cl)cc4)nn(C)c3s2)CC1 | 6 | -33 | 8 | 10 | 16
Cc1noc(C)c1C1(O)CCCCCCCCCCC1 | 36* | -11 | -10 | 55* | 1
O=C(O)/C=C/c1ccc(S(=O)(=O)Nc2ccc(OCc3ccccc3)cc2)cc1 | -1 | -34 | nt | -14 | -2
Cc1cccc(Nc2nc(N)nc(-c3oc4ccccc4c3C)n2)c1 | -5 | -63 | nt | 4 | 12
Cc1cccc(NC(=S)NC(NC(=O)c2ccco2)C(Cl)(Cl)Cl)c1 (stereo unspecified) | 2 | -33 | 58* | 1 | 2
CC(=O)Nc1ccc(C(=O)n2cnc3cc(C)c(C)cc32)cc1 | 0 | 0 | 13 | 3 | 2
COc1ccc(N(CC(=O)NCc2ccccc2OC)S(=O)(=O)c2ccc(C)cc2)cc1Cl | nt | -20 | nt | nt | 3
CCN(CC)c1ccc2cc(NC(=O)CCC(=O)O)c(=O)oc2c1 | -2 | 41 | 52* | 0 | 2
CN(C)C(=O)c1nc2ccc(Cl)cn2c1CN1CCCC(OCc2ccccc2)C1 (stereo unspecified) | 0 | -26 | 12 | 7 | -5
O=[N+]([O-])C(/C=C(/Cl)[N+](=O)[O-])=C(N1CCCCC1)N1CCCCC1 | -3 | -8 | nt | -4 | -3
CCCCCc1nc2c(c3c1CCCC3)CCCC2 | -4 | -40 | nt | 1 | -2
Cc1cc([N+](=O)[O-])nn1CC(=O)N(C)C1CCCCC1 | nt | 9 | nt | nt | 0
Cc1ccc(-c2nn3cnnc3c3ccccc23)cc1 | 1 | -10 | 7 | 82* | 3
SMILES | Ba/F3 V617F tox | KLF5 inh | APP 5UTR inh | BaF3 tox | IEC-6 cytotox
O=C(CCCN1Cc2ccccc2C1)c1ccc(F)cc1 | -4 | -13 | -22 | 2 | -2
CC(Cn1cnc2ccccc21)C(=O)O (stereo unspecified) | -4 | -32 | 56* | 4 | -3
CCC(C)(C)c1ccc(Oc2ccc(N)cc2)cc1 | 13 | 51 | 80* | 15 | 1
O=C(CCC(=O)N(CC(=O)NC1CCCCC1)c1ccc(F)cc1)Nc1ccccn1 | nt | -13 | nt | nt | 5
O=C(Nc1cccc(C(=O)Nc2ccc(Cl)cn2)c1)c1ccccc1 | nt | -30 | nt | nt | 8
CC(C)(C)C1=CC(=O)C(=O)C(C(C)(C)C)=C1 | -1 | -5 | 47* | 2 | 5
CC1(C)OC(=O)C(=NNc2ccccc2)C(=O)O1 | -2 | 9 | 1 | 0 | 0
O=C1CCCc2ccccc2N1Cc1ccc(F)cc1 | 0 | 8 | 2 | 6 | -2
COc1ccc(C(=O)/C=C/C(=O)N(CC(=O)NC2CCCCC2)Cc2ccc(F)cc2)c(O)c1 | 1 | 17 | 78* | 6 | -7
Cn1c(=O)oc2cc(S(=O)(=O)N3CCCc4ccccc43)ccc21 | 55* | 20 | 38 | 45* | 0
O=C1N=C2N(CCN3CCCCC3)c3ccccc3N2/C1=C\c1ccc([N+](=O)[O-])o1 | -2 | -18 | 96* | 1 | -5
Cc1noc(C)c1C(=O)OCC(=O)C12CC3CC(CC(C3)C1)C2 | 4 | -26 | 3 | 0 | 4
